Records with an inconclusive call do not appear. Unmarked numbers belong to inactive results. Active and inactive are the calls of the source. Calls come from the whole dose curve; as a rule, active = well fitted inhibition curve with a large enough effect; inconclusive = small, poorly fitted or top-dose-only effect; inactive = no such curve, though single readings can be large or run the other way.
target: Tumor susceptibility gene 101 protein (Homo sapiens) (UniProt Q99816); experiment: qHTS Assay for Iinhibitors of HIV-1 Budding by Blocking the Interaction of PTAP/TSG101: Hit Validation in TR assay; details: Tsg101 binding domain + Texas Red-labeled PTAP peptide, fluorescence polarization, 20 min; series mostly up to 57.5 µM; activity change, negative = inhibition: at the top concentration
Method in brief: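 Fluorescence polarization: Tsg101 binding domain (10 uM final) with Texas Red-labelled PTAP peptide (50 nM final) in HEPES pH 7.5, 0.15 M NaCl, Tween 20, EDTA, TCEP; 20 min binding at room temperature after compound addition.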
% is set by controls: 0 for no effect and ±100 for the full control effect; potency is the fitted concentration of half-maximal effect.

Sequence of Tumor susceptibility gene 101 protein (Homo sapiens) (Q99816 whole entry, looked up, the tested form may be a part): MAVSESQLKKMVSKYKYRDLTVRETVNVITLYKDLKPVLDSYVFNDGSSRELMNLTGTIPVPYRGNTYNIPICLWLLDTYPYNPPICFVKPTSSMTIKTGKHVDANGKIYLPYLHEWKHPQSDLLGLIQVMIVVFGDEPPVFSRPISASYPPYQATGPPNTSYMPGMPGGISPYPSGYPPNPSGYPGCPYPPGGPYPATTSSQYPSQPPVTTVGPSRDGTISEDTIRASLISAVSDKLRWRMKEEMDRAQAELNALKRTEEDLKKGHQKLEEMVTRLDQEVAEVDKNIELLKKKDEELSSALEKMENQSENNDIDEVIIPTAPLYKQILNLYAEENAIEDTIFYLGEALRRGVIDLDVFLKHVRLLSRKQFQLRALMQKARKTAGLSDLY

SMILES | activity change, negative = inhibition [%] | Potency
Cc1ccc(-c2nc(C=Nc3ccc(O)cc3)c(O)o2)cc1 | 26.2 | 
CN1CCCc2cc3c(C(F)(F)F)cc(=O)oc3nc21 | 4.6 | 
O=[N+]([O-])c1cc(Cl)cc(/C=N/n2cnnc2)c1O | -10.1 | 
CCSc1nnc(-c2sc3nnc(-c4ccccc4)c(-c4ccccc4)c3c2N)o1 | -22.1 | 
CC1CCc2cccc3c2N1c1cc(C#N)c(C#N)cc1O3 (centres undefined) | 0.564 | 
CCN(CC)c1ccc(/C=C(\C#N)C(=O)c2ccc(Br)cc2)cc1 | -13.5 | 
Cn1c(=O)c2nc3ccc(NC(=O)C(F)(F)F)cc3nc2n(C)c1=O | -13.7 | 
CCc1c(C)sc(NC(=O)c2ccccc2[N+](=O)[O-])c1C(N)=O | -10.6 | 
Cc1ccc(-c2cccc(NC(=O)C3C4C=CC(C4)C3C(=O)O)c2)o1 (centres undefined) | -5.45 | 
N#CC(C(=O)NC1CC1)c1nc2ccccc2nc1N1CCCC1 (centres undefined) | 35.9 | 
COc1ccc(C(=O)c2sc3nc(C)cc(-c4cccs4)c3c2N)cc1 | -1.86 | 
N#C/C(=C\c1ccccn1)c1nc2ccccc2s1 | 40.6 | 
Cc1c2ccccc2nc2c(F)c(NCCO)c(F)c(F)c12 | 11.2 | 
CCCCCCN1C=CC=C/C1=C/C=C(C#N)C#N | 39.2 | 
c1ccc2c(c1)CCCN2Cc1nnnn1CC1CCCO1 (centres undefined) |  | 18.3 µM (active)
CC1CCN(Cc2c(O)ccc3c2O/C(=C\c2ccco2)C3=O)CC1 | 17.8 | 
CN1C(=O)c2cccc3c(N)ccc(c23)C1=O | 2.6 | 
Clc1ccc(-c2nnc3sc(-c4ccc(Br)o4)nn23)cc1 | 63.6 | 
CN1CC=C2C(C#N)=C(N)C(C#N)(C#N)[C@H](c3ccoc3)[C@H]2C1 | 2.73 | 
CCN(CC)C(=O)[C@H]1CC(CC(=O)NCc2cccc(C(F)(F)F)c2)C(=O)N2CCc3c([nH]c4ccc(OC)cc34)[C@]12C (some centres undefined) | 25.7 | 

SMILES | activity change, negative = inhibition [%] | Potency
O=C1CCCC2=C1Sc1ccc(Cl)cc1N2 | 17 | 
O=C(C1=NN(c2ccccc2)C2C(=O)N(c3ccccc3)C(=O)C12)c1ccccc1 (centres undefined) | -19.4 | 
O=C(/C=C/c1ccc(Cl)cc1Cl)c1nc2ccccc2[nH]1 | 1.89 | 
Cc1c2cc(O)c(=O)cc-2oc2cc(O)c(O)cc12 | 9.22 | 
NC(=O)c1ccccc1NCC(=O)c1ccc(F)cc1 | -2.66 | 
CCN(CC)C(=O)c1sc2nc(-c3cccs3)cc(-c3cccs3)c2c1N | -10.4 | 
O=C(NCc1cccc(F)c1)c1cccc2c1C(=O)c1ccc(N3CCC(Cc4ccccc4)CC3)cc1S2(=O)=O | -8.59 | 
Cc1cc(Nc2cccc(Cl)c2C)n2ncnc2n1 | -4.37 | 
COCC1CCN(Cc2c(C(=O)N3CCc4ccccc4C3)nc3ccc(Cl)cn23)C1 (centres undefined) | 85.7 | 
Cc1ccc(N=Cc2c(O)n(-c3nccs3)c(=O)c3ccccc23)c(C)c1 | 36 | 
CN1/C(=C\C=C2/C(=O)Oc3ccccc3C2=O)C(C)(C)c2ccccc21 | 14.8 | 
Nc1ccc(-c2c3ccc(=O)cc-3oc3cc(O)ccc23)c(C(=O)O)c1 | -14.5 | 
CC1(C)CC(=O)C2=C(C1)OC(N)=C(C#N)[C@@H]2c1ccccc1[N+](=O)[O-] | -8.7 | 
O=c1c(/C=C(\O)c2ccccc2)nc2ccccc2n1-c1ccccc1 | 10.3 | 
O=C(CN1C(=O)c2ccccc2S1(=O)=O)Nc1ncc(Cl)cc1Cl | 24.7 | 
CSC1=NSC2=NC(=O)/C(=C\c3coc4ccccc4c3=O)C(=N)N12 | 37.4 | 
COc1cccc2c1C(=O)c1c(O)c3c(c(O)c1C2=O)C[C@](O)(C(C)=O)C[C@H]3O[C@@H]1C[C@@H](N)[C@@H](O)[C@@H](C)O1 | -13.4 | 
CCN(CC)CCCNc1ccc2ncn3c4ccc(O)cc4c(=O)c1c23 | 2.6 | 
CSc1c(C#N)c(N)nc2sc(C(=O)c3ccc(Cl)c(Cl)c3)c(N)c12 | 8.16 | 

— PubChem BioAssay AID651599 (National Center for Advancing Translational Sciences (NCATS), 2012)
